The record followed here is PubChem BioAssay (NCI).

Holding throughout (experiment): NCI-60 one-dose screen, 48 h (100 = growth as untreated, 0 = no growth, -100 = all killed)
Conditions in all cases: 10 µM unless noted

Assay [1] relates to NCI-H23 lung.
For assay [2], the system named is NCI-H226 lung.
Assay [3] concerns NCI-H322M lung.
Assay [4] has as its system HOP-62 NSCLC.
Assay [5] deals with NCI-H460 lung.
In assay [6] the test system is HOP-92 NSCLC.
Assay [7] relates to NCI-H522 lung.
For assay [8], the system named is A549/ATCC NSCLC.
The subject of assay [9] is 786-0 renal.
In assay [10] the test system is COLO 205 colon.
Assay [11] concerns DU-145 prostate.
For assay [12], the system named is K-562 leukemia.
Assay [13] concerns MALME-3M melanoma.
The test system of assay [14] is MDA-MB-231 breast.
In assay [15] the test system is RXF 393 renal.
The test system of assay [16] is SF-268 CNS.
Assay [17] has as its system SF-295 CNS.
The test system of assay [18] is SF-539 CNS.
In assay [19] the test system is UACC-257 melanoma.
Assay [20] relates to M14 melanoma.

This is part of a sample that, as a whole, favours compounds with a hit. Of some 83,000 tested, about 20% had one in any assay.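 The test compound was applied at a single concentration to cells in 96-well plates for 48 hours, and percent growth was recorded.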 Unmarked numbers belong to inactive results. The source made the active and inactive calls. The calls were made as follows: active = growth percent below 10; inactive = the rest.

As for `O=C(CN1N=C(c2ccc(F)cc2)CCC1=O)Nc1nccs1`, the growth in [1] was 103%; in assay [2] it was 110%; in assay [3], 100%; in assay [4] it was 98.9%; in [5], 97.7%; in [6] it was 86.6%. The growth in assay [7] was 83.2%; in assay [8], 77.8%; in assay [9] it was 103%; in assay [10] it was 113%; in assay [11] it was 118%; in assay [12] it was 92.6%. Besides, the growth is 105% in assay [13]; 109% in [14]; 110% in assay [15]; 99.9% in [16]; 97.3% in [17]; 98.1% in assay [18]. The growth in [19] is 92.8%; in [20], 102%.
Regarding `Cc1cc(C)c(NC(=O)c2sc3nc4c(cc3c2N)CCCCCC4)c(C)c1`, the growth was 81.1% in [1]; 75.6% in assay [2]; 99.7% in assay [3]; 45.6% in assay [4]; 46.2% in assay [5]; 51.3% in assay [6]. In addition, the growth in [7] was 4.69% (active); in [8], 53.2%; in assay [9], 48.7%; in assay [10], 81.5%; in assay [11], 66.4%; in assay [12], 16.8%. The growth in assay [13] is 57.4%; in assay [14], 88.2%; in [15] it was 65.8%; in assay [16], 59.4%; in assay [17], 38.1%; in assay [18], 60%. The values for the growth in [19] and in assay [20] were 62.8% and 27%, respectively.
As for `COc1cc(/C=C/C(=O)c2ccc(NC(=O)CSc3nnc(-c4cc(OC)c(OC)c(OC)c4)n3-c3ccccc3)cc2)cc(OC)c1OC`, the growth was -3.58% (active) in assay [1]; -64% (active) in assay [2]; 64.5% in assay [3]; -9.19% (active) in [4]; 13% in assay [5]; 53.9% in assay [6]. In addition, the growth in [7] is -4.14% (active); in [8], 20.2%; in [9] it was -52% (active); in [10], 10.2%; in assay [11] it was 26.5%; in assay [12], 6.66% (active). The growth is 67.7% in assay [13]; 42.7% in assay [14]; -55.4% (active) in [15]; 34.3% in assay [16]; 17.7% in [17]; 18.6% in [18]. Besides, the values for the growth in assay [19] and in assay [20] were 45.8% and -9.25% (active), respectively.
With `C/C(=N\NC(=O)c1ccncc1)c1ccc(N)cc1`, the growth in assay [1] was 101%; in assay [2], 102%; in assay [3] it was 91.5%; in [4], 95.8%; in [5], 99.3%; in assay [6], 80.6%. In addition, the growth in assay [7] was 75.4%; in [8] it was 90.6%; in assay [9] it was 99%; in [10] it was 117%; in assay [11], 107%; in [12], 83.6%. Further, the growth in [13] was 98.5%; in assay [14] it was 98.4%; in [15], 106%; in [16], 99.2%; in assay [17], 99.4%; in assay [18], 98.5%. Moreover, the growth is 93% in assay [19] and 102% in assay [20].
As to `C=C1C(=O)O[C@H]2[C@H]1CC/C(COC(=O)CCCCCCCCC(=O)OC/C1=C/CC[C@@]3(C)O[C@H]3[C@H]3OC(=O)C(=C)[C@@H]3CC1)=C\CC[C@@]1(C)O[C@@H]21`, the growth in assay [1] was -37.5% (active); in [2], 1.19% (active); in assay [3], 83.9%; in [4], 60.2%; in assay [5] it was 27.1%; in assay [6] it was -25.9% (active). For the same compound, the growth in [7] was -51.3% (active); in assay [8], 77.1%; in assay [9] it was -29.1% (active); in assay [10], -46.4% (active); in assay [11], 6.71% (active); in assay [12], 1.49% (active). Moreover, the growth in assay [13] was -18.4% (active); in assay [14], -41.2% (active); in [15], -86.6% (active); in [16], 20.7%; in assay [17] it was 87.4%; in [18], -36.6% (active). Besides, the growth was 24.6% in [19] and -44.7% (active) in [20].
As to `O=C1Nc2ccccc2C12C=C(c1ccccc1)Nc1c2c(-c2ccccc2)nn1-c1ccccc1` (stereo not given), the growth in assay [1] is 84.1%; in [2] it was 96.9%; in [3], 82.7%; in assay [4], 81.4%; in assay [5], 36.5%; in [6], 66.4%. The growth in [7] was 69.4%; in assay [8], 44.8%; in assay [9] it was 80.6%; in assay [10], 80.8%; in [11], 83.4%; in assay [12], 37.5%. The growth in assay [13] was 98.5%; in assay [14], 85.6%; in [15] it was 5.5% (active); in assay [16], 58.5%; in assay [17], 42.1%; in assay [18], 86.4%. Further, the growth in assay [19] is 88.7%; in assay [20] it was 58.2%.
For the compound `CCOC(=O)c1c(C)nc2c(c1N)/C(=C/c1cccs1)C(=O)N2Cc1ccccc1`, the growth is 74.5% in assay [1]; 77.5% in assay [2]; 91.9% in assay [3]; 68.8% in [4]; 67.1% in [5]; 60.4% in assay [6]. The growth in assay [7] was 58.3%; in assay [8], 77.9%; in assay [9] it was 52.1%; in [10] it was 61.3%; in assay [11] it was 62%; in assay [12], 34.7%. The growth in assay [13] was 85.1%; in assay [14], 55.4%; in [15], 40%; in [16], 74.7%; in [17], 88%; in [18], 90.7%. Also, the growth was 74% in [19] and 73.8% in assay [20].
Take `CC(/C=C/c1ccccc1)=N/NC(=O)c1ccncc1`: the growth in assay [1] was 98.2%; in [2], 104%; in assay [3], 99.7%; in assay [4], 103%; in assay [5] it was 102%; in [6] it was 77.8%. Moreover, the growth in assay [7] was 92.9%; in [8], 93.4%; in assay [9] it was 103%; in assay [10], 119%; in [11], 112%; in [12], 100%. In addition, the growth in assay [13] is 89.5%; in assay [14], 105%; in [15], 113%; in [16], 102%; in assay [17], 109%; in [18] it was 105%. Moreover, the growth was 89.8% in [19] and 101% in assay [20].
